Assay results as given in PubChem BioAssay AID686978 (National Center for Advancing Translational Sciences (NCATS), 2013).
Screen size: about 420,000 compounds; about 64,000 (15%) were called active. Not shown: some 27% with an inconclusive outcome. Only a sample is shown. Unmarked numbers belong to inactive results. Calls come from the whole dose curve; as a rule, active = well fitted inhibition curve with a large enough effect; inconclusive = small, poorly fitted or top-dose-only effect; inactive = flat fitted curve, though single readings scatter.

Assay: qHTS for Inhibitors of human tyrosyl-DNA phosphodiesterase 1 (TDP1): qHTS in cells in absence of CPT; note: nearly all actives have a fitted effect of over 55% in size
Conditions: DT40 Tdp1-/- hTDP1 cells, no CPT, ATP luminescence, 48 h; activity change, negative = growth inhibition: at 46.2 µM (top of the series)
Outline: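 Cells were dispensed at 400 per well, compounds added by pin tool, plates incubated ≥48 hr at 37 °C, then CellTiter-Glo added for 30 min at room temperature before luminescence reading. Line: DT40 Tdp1-/- complemented with hTDP1; camptothecin omitted.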
% is set by controls: 0 for no effect and ±100 for the full control effect; potency is the fitted concentration of half-maximal effect.

Compound | activity change, negative = growth inhibition | Potency
CS(=O)(=O)Nc1ccc(C(=O)N2CCCC2)cc1 | 1.79% | –
Cc1cc2nc(NC(=O)c3ccc(S(=O)(=O)N4CCOCC4)cc3)sc2cc1C | 2.39% | –
S=c1[nH]c(-c2cccs2)cn1-c1ccccc1 | -13.3% | –
CC(=O)NCC(=O)NC1CCCc2c1cnn2-c1ccccc1F (configuration not stated) | -0.918% | –
Cc1ccc(Cc2c(-c3ccco3)nc3ccc(Cl)cn23)cc1 | – | 11.6 µM (active)
O=C(Nc1nccs1)C1CCCN1S(=O)(=O)c1cccc2cccnc12 (configuration not stated) | -9.03% | –
COc1ccc2oc(=O)cc(-c3cc4ccccc4o3)c2c1 | -16.8% | –
O=C(CNS(=O)(=O)c1ccc(Br)s1)N1CCN(C(=O)c2ccco2)CC1 | -15.3% | –
CSc1nc(-c2ccc(F)cc2)nc2c1Cc1c(CO)cnc(C)c1O2 | -1.83% | –
Cn1cc(S(=O)(=O)N2CCN(c3ccc(F)cc3)CC2)c(=O)n(C)c1=O | -26.6% | –
C/C(=N\NC(=O)c1cccnc1)c1ccc(-n2ccnc2)cc1 | -4.41% | –
CCCCN(CC)CCCNC(=O)CS(=O)(=O)Cc1nc(-c2cccc(OC)c2)oc1C | 3.46% | –
Cc1ccc(S(=O)(=O)N(C)C)cc1NC(=O)COC(=O)/C=C/c1cccs1 | -17.8% | –
Cc1ccc2nsnc2c1NC(=O)c1ccccc1[N+](=O)[O-] | -17.5% | –
CN(C)/C=C(\C#N)C(=O)c1cccnc1Oc1cccc(F)c1 | -13.7% | –
COc1ccc(C2=NOC3(CC(=O)N(c4ccc(Cl)cc4)C3=O)C2)c(OC)c1 (configuration not stated) | -5.65% | –
COc1ccccc1C1C(C(N)=O)=C(C)Nc2nc(CCCO)nn21 (configuration not stated) | -29.3% | –
O=C(O)c1ccccc1-c1ccccc1C(=O)Nc1ccccc1Br | 15.2% | –
CCOc1cc(C(=O)Nc2ncccn2)cc(OCC)c1OCC | 0.439% | –
COC(=O)c1nc(NC(=O)c2ccc(F)cc2)n[nH]1 | -20.9% | –
COc1ccccc1N1CCN(C(=O)C(=O)N/N=C/c2ccccc2F)CC1 | 1.79% | –
COc1ccccc1CNC(=O)C1CCN(S(=O)(=O)c2ccc3c(c2)OCCO3)CC1 | -18% | –
Cc1c(Cl)cccc1NC(=O)[C@@]1(CC(=O)O)CC(/C=C/c2ccccc2)=NO1 | -3.3% | –
COc1ccc(NC(=O)COC(=O)CNC(=O)C2CCCCC2)cc1 | -12% | –
Cc1occc1C(=O)N1CCCc2ccccc21 | -3.66% | –
COc1cc(C(=O)Nn2c(O)c(C3=c4ccccc4=NC3=O)sc2=S)ccc1O | – | inactive

Compound | activity change, negative = growth inhibition | Potency
COc1ccc(OC)c(NC(=O)C2(C)CCN2C(=O)Cc2ccccc2)c1 (configuration not stated) | -22.7% | –
O=C(COC(=O)c1cccc(Cl)c1)Nc1ccc2[nH]c(=O)[nH]c2c1 | -12.1% | –
CC1(C)NC(=O)N(CC(=O)Nc2cc(C(F)(F)F)cc(C(F)(F)F)c2)C1=O | 0.431% | –
Cc1cc(N)n2nc(-c3ccc(C(C)(C)C)cc3)cc2n1 | – | 25.9 µM (active)
COc1ccc(NC(=O)CCC(=O)Nc2nnc(C3CCCCC3)s2)cc1 | -8.09% | –
c1ccc2c(NC3C4CC5CC(C4)CC3C5)nc(N3CCOCC3)nc2c1 (configuration not stated) | – | 20.6 µM (active)
CC1CCN(S(=O)(=O)c2ccc(S(=O)(=O)NCc3cccnc3)cc2)CC1 | -16.9% | –
Cc1ccc(NC(=O)CN2c3ccccc3S(=O)(=O)c3ccccc32)cc1F | – | 18.4 µM (active)
COC(=O)c1cnc(Nc2cc(C)ccc2OC)c2ccccc12 | 2.44% | –
Cc1cc(Br)ccc1NC(=S)NC1CCCC1 | -20.4% | –
CC1(C)CC(=O)C(C2=NC(C)(C)Cc3ccccc32)=C(O)C1 | -29.5% | –
N#CCc1c(C#N)c(N)nc(N2CCCC2)c1C#N | -12.4% | –
CC(=O)Nc1cccc(/C(C)=N/NC(=O)c2c(-c3ccccc3Cl)noc2C)c1 | – | 13 µM (active)
Cc1nc(COc2cc3oc(=O)cc(C)c3cc2Cl)cs1 | -27.1% | –
Cn1c(=O)c2c(nc(N/N=C/c3cccs3)n2Cc2ccc(Br)cc2)n(C)c1=O | – | 23.1 µM (active)
Oc1ccc(Cl)cc1/C=N/c1nc2ccccc2[nH]1 | -2.28% | –
Cc1c(C=O)c2ccccn2c1C(=O)c1ccncc1 | -25.4% | –
O=c1n(Cc2cccc(C(F)(F)F)c2)c2ccccc2c2nc(-c3ccccc3)nn12 | – | 25.9 µM (active)
CC(C)(C)NC(=O)Cn1cnc([N+](=O)[O-])n1 | -7.99% | –
Cc1cccn2c(=O)c3cc(C(=O)NC4CCCCC4)sc3nc12 | -18.7% | –
COc1cc(C(=O)N2CCOC23CCN(Cc2ccccc2)CC3)cc(OC)c1OC | -18.3% | –
CC(=O)c1cnc(-c2ccccc2)s1 | 6.21% | –
Cc1nn(-c2ccccc2)c(Cl)c1/C=N/NC(=O)c1nn(C)cc1[N+](=O)[O-] | -28.7% | –
O=C(NC1CCCC1)C1CCN(C(=O)Nc2cccc(Cl)c2)CC1 | 0.869% | –
CCOC(=O)c1ccc(Nc2cc(C)nc3nc(C)nn23)cc1 | -1.51% | –
O=C(O)C1OC(C(=O)O)C2C1C(F)(F)C2(F)F (configuration not stated) | 0.936% | –
